An excerpt weighted towards active compounds, which were near 3.3% of everything screened.
SARS PLpro yeast – inhibitors of SARS-CoV papain-like protease in yeast. hit rate 0.19% among 330,000. S. cerevisiae expressing SARS-CoV PLpro, growth rescue. Potency, µM (series often up to 32.9 µM), for the others: at the highest dose activity, positive = growth rescue, actives largely listed as activators; calls by dose curve; note: 0% is about no effect; nearly all actives have a fitted effect of over 55% in size
Sm TGR block – blocks Schistosoma mansoni thioredoxin glutathione reductase. Potency, µM (highest dose often 114 µM), without a hit: top-dose activity change, negative = inhibition, most hits filed as inhibitors. purified TGR, DTNB reduction, TNB absorbance 405 nm. hit rate 3% among 360,000. Q962Y6; note: % is set by controls: 0 for no effect and ±100 for the full control effect; nearly all actives have a fitted effect of over 60% in size
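Kinetic colorimetric format: TGR-catalysed, NADPH-driven DTNB reduction monitored via TNB absorbance. Enzyme dispensed at 20 nM; compound exposure 15 min at room temperature before reaction start.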
Tb PYK inh – T. brucei pyruvate kinase inhibition | Potency, µM (titrated, usually from 76.8 µM), inactives show top-dose activity, negative = inhibition, usual class: inhibitors | TbPYK enzyme, Kinase-Glo Plus ATP luminescence, 45 min | hit rate 0.12% among 410,000; note: % is set by controls: 0 for no effect and ±100 for the full control effect; nearly all actives have a fitted effect of over 50% in size
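Enzyme and substrate buffer are dispensed first and compound is pin-transferred. ADP at 130 uM final then starts the reaction, which runs 45 min at room temperature. Detection reagent is added for 10 min before luminescence is imaged.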
LmPK inhibitor – inhibitors of Leishmania mexicana pyruvate kinase; hit rate 0.37% among 290,000; purified LmPK, Kinase-Glo ATP luminescence, 1 h; Potency, µM (titrated, usually from 57.5 µM), inactives show top-dose activity change, negative = inhibition, most hits filed as inhibitors; note: % is set by controls: 0 for no effect and ±100 for the full control effect
Target sequence (Q27686 whole entry, looked up): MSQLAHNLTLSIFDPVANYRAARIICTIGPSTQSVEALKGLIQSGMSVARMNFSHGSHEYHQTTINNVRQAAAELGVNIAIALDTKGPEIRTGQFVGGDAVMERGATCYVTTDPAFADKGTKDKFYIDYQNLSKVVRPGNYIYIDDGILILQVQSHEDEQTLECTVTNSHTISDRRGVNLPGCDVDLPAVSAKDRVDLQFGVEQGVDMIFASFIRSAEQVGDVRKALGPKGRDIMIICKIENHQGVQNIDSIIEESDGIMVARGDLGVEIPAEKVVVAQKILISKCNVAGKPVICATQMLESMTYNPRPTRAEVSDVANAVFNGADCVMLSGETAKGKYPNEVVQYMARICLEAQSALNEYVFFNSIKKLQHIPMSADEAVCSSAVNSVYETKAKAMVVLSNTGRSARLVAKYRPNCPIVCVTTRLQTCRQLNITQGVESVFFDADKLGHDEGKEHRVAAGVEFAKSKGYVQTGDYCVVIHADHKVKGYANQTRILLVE
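Kinase-Glo luminescence read after 1 h RT reaction of 0.1 nM LmPK with 0.5 mM PEP and 0.1 mM ADP. Activity scaled between uninhibited and enzyme-free controls.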
RE007 growth inh – less growth of the S. pombe RE007 Vpr strain | S. pombe RE007 Vpr strain, BacTiter-Glo ATP luminescence, 24 h | Potency, µM (series often up to 92.2 µM), inactives show at the top dose activity change, negative = less growth, actives largely listed as inhibitors | hit rate 0.21% among 360,000 | AID 651644; active = well fitted falling curve with a large enough effect; inconclusive = small, poorly fitted or top-dose-only effect; inactive = no such curve, though single readings can be large or run the other way; note: % is set by controls: 0 for no effect and ±100 for the full control effect; nearly all actives have a fitted effect of over 50% in size
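Fission yeast strain RE007, carrying one chromosomally integrated HIV-1 vpr copy, was seeded at OD 0.01 in PMG+AL medium with 23 nL pinned compound. After 24 h at 30 °C and 99% humidity, viability was read by BacTiter-Glo luminescence.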
NS1 function inh – blocks influenza NS1 protein function; Potency, µM (series often up to 46.1 µM), for the others: top-dose activity, positive = more growth; hit rate 0.4% among 270,000; calls by dose curve; note: actives are rising curves; nearly all actives have a fitted effect of over 50% in size
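S. cerevisiae expressing influenza A NS1, grown in glucose, washed, then diluted 1:100 into pH 6.0 -URA galactose medium with 23 nl compound. Growth recovery read as OD600; NS1-free strain serves as control.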
* = called active by the depositor; ? = inconclusive; nt = not tested or not shown; [ ] = dose if it differs, or a comment. Unless noted, calls come from the whole dose curve; as a rule, active = well fitted curve in the direction sought with a large enough effect; inconclusive = small, poorly fitted or top-dose-only effect, or another doubt; inactive = no such curve, though single readings can be large; an effect the other way counts as inactive or inconclusive. Potency is the fitted concentration of half-maximal effect.

SMILES	SARS PLpro yeast	Sm TGR block	Tb PYK inh	LmPK inhibitor	RE007 growth inh	NS1 function inh
CC(C)OCCCn1c(=S)[nH]c2ncccc2c1=O	2%	6%	-11%	1%	9%	3%
O=C(NCc1n[nH]c(=S)n1-c1cccc(Cl)c1)c1cccs1	3%	2%	?	-6%	-2%	nt
CC(C)c1nn2c(=O)cc(COC(=O)c3cccc(NC(=O)c4ccccc4F)c3)nc2s1	nt	-5%	-3%	nt	nt	nt
CCOC(=O)c1c(Nc2ccc(O)cc2)nnc(-c2ccccc2)c1-c1ccccc1	nt	45µM*	4%	nt	nt	nt
Cc1ccc(-c2nc(CS(=O)CC(=O)NCc3ccc(F)cc3)c(C)o2)cc1 (stereo unspecified)	0%	-29%	-19%	5%	-8%	?
CCn1c(CNS(=O)(=O)c2ccc(Br)cc2)nnc1SC	1%	3.5µM*	-3%	-1%	11%	-4%
CN(C(=O)c1ccc2c(c1)N(Cc1cccc(Cl)c1)C(=O)c1ccccc1S2(=O)=O)C1CCCCC1	nt	17%	1%	nt	nt	nt
Cc1cc(-c2nn(-c3ccccc3F)cc2CN2CCC(C(N)=O)CC2)c(C)s1	0%	45µM*	0%	3%	-1%	-1%
Cc1ccc2c(c1)cc1c(=O)n(CC(=O)N3CCCCC3)nc(C)n12	nt	0%	-10%	nt	nt	nt
N=C1/C(=C\c2coc3ccccc3c2=O)C(=O)N=C2SC(c3ccncc3)=NN12	-5%	0%	-23%	-4%	14µM*	-75%
CCOC(=O)N=Nc1c2ccccc2c2nc3no[nH]c3nc12	-33%	58%	3%	-5%	5µM*	nt
CCCOc1ccc(N2C(=O)CC(SCCN)C2=O)cc1 (stereo unspecified)	-28%	35µM*	-14%	-22%	7.9µM*	-46%
CC(=O)C1=C(O)C(=O)N(CCc2c[nH]c3ccccc23)C1c1ccc(C)cc1 (stereo unspecified)	0%	7%	-1%	-2%	-12%	3%
Cc1ccc(C)c(N(C)C(=O)C2CCN(S(=O)(=O)c3cccc4nsnc34)CC2)c1	nt	-3%	1%	nt	nt	nt
O=C(CNC(=O)/C=C/c1ccco1)N=Nc1c(O)[nH]c2ccccc12	1%	7.1µM*	1%	12%	-4%	1%
COc1cc(OC)c(C2Nc3ccccc3-c3nnc(SCc4ccccc4)nc3O2)cc1OC (stereo unspecified)	nt	6%	2%	nt	nt	nt
CCOC(=O)c1cc2c(=O)n3ccccc3nc2n(Cc2ccco2)c1=NC(=O)c1ccc(Br)cc1	nt	?	-9%	nt	nt	nt
Cc1ccccc1CNC(=O)COc1ccccc1	-4%	-3%	-2%	-2%	-13%	9%
COc1ccc(Nc2cc(C)c3cc(NC(=O)c4cc(OC)cc(OC)c4)ccc3n2)cc1	nt	1%	3%	nt	nt	nt
CC(C)NC(=O)CCN1C(=O)c2ccccc2Sc2ncccc21	-1%	15%	-3%	-3%	17%	-4%
N#CC(C#N)=C1C=CC=CN1/C(=C\c1ccco1)C(=O)c1ccc(Br)cc1	-43%	2.2µM*	?	0%	-11%	6%
Cc1ccc(-c2nnc(Nc3ccc(S(N)(=O)=O)cc3)c3ccccc23)cc1S(=O)(=O)N1CCOCC1	nt	5%	-6%	nt	nt	nt
COc1ccc(Cn2c(C(=O)O)c(CNCc3ccco3)c3ccc(OC)cc32)cc1	nt	-13%	-1%	nt	nt	nt
Cc1cc(-c2n[nH]c(=S)n2Cc2ccccc2)cs1	19%	3%	3.5µM*	?	11%	3%
Cc1ccc(C)n1-c1cccc(C(=O)O)c1	5%	8.9µM*	nt	17%	nt	18%
SMILES	SARS PLpro yeast	Sm TGR block	Tb PYK inh	LmPK inhibitor	RE007 growth inh	NS1 function inh
O=C1OC/C(=C(/O)c2ccc(Cl)cc2)C1=O	-3%	16µM*	7%	2%	-5%	-16%
COc1ccccc1CCNC(=O)Cc1c(C)c2cc3c(C)coc3cc2oc1=O	nt	-2%	-4%	nt	nt	nt
O=C1CC(N2CCC(c3nc4ccccc4[nH]3)CC2)C(=O)N1c1cccc(F)c1 (stereo unspecified)	-5%	?	-1%	-2%	40µM*	nt
CCOC(=O)CSc1cc(C)c(C#N)c2nc3ccccc3n12	0%	2.5µM*	-17%	2%	2%	-6%
O=C1C2ON(c3ccccc3)C(c3ccncc3)C2C(=O)N1c1ccc(Br)cc1 (stereo unspecified)	6%	45µM*	11%	-1%	-3%	5%
COC(=O)c1ccc(NC(=O)CCn2cnnn2)cc1	nt	8%	1%	nt	nt	nt
CCCN1C(C(=O)c2ccccc2)=C(OC(=O)COc2ccccc2)c2ccccc2S1(=O)=O	nt	11µM*	-2%	nt	nt	nt
Cc1ccc(S(=O)(=O)N(C)Cc2ccc(C(=O)N/N=C/c3ccc(OC(F)F)cc3OC(F)F)cc2)cc1	-2%	-8%	2%	-4%	-2%	?
O=C(O)C1=C(CSc2nnnn2CS(=O)(=O)O)CS[C@@H]2[C@H](NC(=O)[C@H](O)c3ccccc3)C(=O)N12	nt	nt	-7%	nt	nt	nt
C=CCOc1ccccc1CN(C(=O)CCl)c1ccc2c(c1)OCO2	4%	8.9µM*	-15%	3%	-8%	16%
O=C1C(Cl)=C(NCc2cccnc2)C(=O)c2ccccc21	-9%	45µM*	3%	0%	?	-6%
COc1cccc(CN2CC(C(=O)NCCc3ccc(C)o3)CCC2=O)c1 (stereo unspecified)	-2%	13µM*	2%	-3%	14%	9%
Cc1cccn2c(=O)c3cc(C(=O)NC4CCCCC4)c(=N)n(Cc4ccccc4)c3nc12	-3%	2.8µM*	3%	3%	11%	8%
COc1cc2c(cc1OC)C(C)N(CC(=O)Nc1ccc(S(=O)(=O)N3CCCC3)cc1)CC2 (stereo unspecified)	-7%	35µM*	8%	8%	12%	-20%
O=C(CCN1Cc2ccccc2C1)c1ccc2c(c1)OCCO2	-49%	0.89µM*	?	0%	?	-87%
CC1CC(C)C(=O)C(C(O)CC2CC(=O)NC(=O)C2)C1 (stereo unspecified)	nt	nt	3%[157 µM]	nt	nt	nt
CCN(CC)c1ccc2nc3c(=O)n(C)c(=O)n(C)c3nc2c1	nt	?	1%	nt	nt	nt
Cc1ccc(S(=O)(=O)c2c(O)cc(C)c(NS(=O)(=O)c3ccc(Cl)cc3)c2C)cc1	nt	-1%	1%	nt	nt	nt
Cc1cc(-c2ccco2)n(CC(=O)NCc2ccco2)n1	-1%	40µM*	-13%	7%	17%	-6%
